This note sets out measurements from PubChem BioAssay (EPA / NIEHS).

Activity calls are given as the source filed them. How the source made its calls: active means hit-call score of the fitted dose curve at least 0.9, where 1 is the maximum; inactive means score below 0.9.

Read-out in assay [1]: Human Leukocyte Antigen - DR isotype (HLADR), HLA-DRA (gene 3122)
Put plainly: BSK_3C_HLADR: BioMAP Diversity Plus: 3C Assay for Human Leukocyte Antigen - DR isotype (HLADR) Biomarker Activity (AID 2283019). The conditions noted are these: primary human endothelial cells (HUVEC); actives raise or lower the signal. The method, boiled down:
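Primary human umbilical vein endothelial cells (3C system) were dosed with compound and cell-surface HLA-DR was quantified by ELISA at 24 h. Activity was fitted bidirectionally against DMSO as negative control and baseline.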

Read-out in assay [2]: Interleukin-8 (IL8), CXCL8 (gene 3576)
The assay is described as follows: BSK_3C_IL8: BioMAP Diversity Plus: 3C Assay for Interleukin-8 (IL8) Biomarker Activity (AID 2283020). The conditions noted are these: primary human endothelial cells (HUVEC); actives raise or lower the signal. The method, boiled down: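 IL-8 was measured by ELISA in HUVEC cultures 24 h after chemical dosing, with gain or loss of signal fitted relative to DMSO. Parallel SRB total-protein staining tracked overt cytotoxicity.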

Read-out in assay [3]: Monokine induced gamma interferon (MIG), CXCL9 (gene 4283)
The assay is described as follows: BSK_3C_MIG: BioMAP Diversity Plus: 3C Assay for Monokine induced gamma interferon (MIG) Biomarker Activity (AID 2283021). The conditions noted are these: primary human endothelial cells (HUVEC); actives raise or lower the signal. The method, boiled down: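 ELISA measurement of MIG in human umbilical vein endothelial cells 24 h after treatment. Cytotoxicity tracked by SRB staining in parallel cultures; gain or loss of signal fitted relative to DMSO.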

Assay [4] is described as follows: BSK_3C_SRB: Viability Assessment in the BioMAP Diversity Plus: 3C Assay (AID 2283023).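 Further: fitted both ways against DMSO so a hit may be signal rise or drop.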 The conditions noted are these: primary human endothelial cells (HUVEC). The method, boiled down:
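Primary human umbilical vein endothelial cells in the 3C system were read 24 h after compound dosing. Total protein was stained with 0.1% sulforhodamine B after 10% TCA fixation and read at 560 nm, with bidirectional fitting against DMSO as baseline.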

Read-out in assay [5]: Matrix Metallopeptidase 1 (MMP1), MMP1 (gene 4312)
Put plainly: BSK_BE3C_MMP1: BioMAP Diversity Plus: BE3C Assay for Matrix Metallopeptidase 1 (MMP1) Biomarker Activity (AID 2283024). The conditions noted are these: primary human bronchial epithelial cells; actives raise or lower the signal. The method, boiled down: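 ELISA measurement of MMP-1 after 24 h compound exposure of primary human bronchial epithelial cells. Changes in either direction fitted relative to DMSO; parallel SRB staining checked overt cytotoxicity.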

The nature of assay [6]: BSK_3C_Vis: BioMAP Diversity Plus: 3C Assay for Morphology Visualization (AID 2283025).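 Further: light microscopy image of cell morphology used as background control; fitted both ways so gain or loss versus DMSO counts.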 The conditions noted are these: primary human endothelial cells (HUVEC). The method, boiled down: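 Light-microscopy visualization of HUVEC cultures at 24 h post-treatment, with DMSO as baseline for bidirectional fitting.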
Read-out in assay [7]: Pselectin, SELP (gene 6403)
Put plainly: BSK_4H_Pselectin: BioMAP Diversity Plus: 4H Assay for Pselectin Biomarker Activity (AID 2283026). The conditions noted are these: primary human endothelial cells (HUVEC); actives raise or lower the signal. The method, boiled down: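 ELISA of surface P-selectin on HUVEC, 24 h after dosing, with parallel SRB staining (0.1% after 10% TCA fixation, 560 nm) for overt cytotoxicity. Activity fitted in both directions relative to DMSO.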

Assay [8] in a line: BSK_4H_SRB: Viability Assessment in the BioMAP Diversity Plus: 4H Assay (AID 2283027).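 Further: cells exposed to compound for 24 h before staining.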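 On AC50: curves fitted both ways versus DMSO so AC50 may be loss or gain.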 The conditions noted are these: primary human endothelial cells (HUVEC). The method, boiled down: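 Cytotoxicity read-out in primary human endothelial cells: after 24 h compound exposure, cells were TCA-fixed (10%), stained with 0.1% SRB and absorbance taken at 560 nm. Values fitted in both directions relative to DMSO.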

Assay [9] is described as follows: BSK_BE3C_SRB: Viability Assessment in the BioMAP Diversity Plus: BE3C Assay (AID 2283028).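 On AC50: fitted both ways so AC50 may mark signal gain or loss versus DMSO.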 The conditions noted are these: primary human bronchial epithelial cells. The method, boiled down: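 Human primary bronchial epithelial cells were exposed to test chemicals for 24 h. Total protein in parallel cultures was then measured by staining with 0.1% sulforhodamine B after 10% TCA fixation, with absorbance read at 560 nm. Activity was fitted bidirectionally against DMSO.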

Read-out in assay [10]: Thrombomodulin, THBD (gene 7056)
Put plainly: BSK_3C_Thrombomodulin: BioMAP Diversity Plus: 3C Assay for Thrombomodulin Biomarker Activity (AID 2283029). The conditions noted are these: primary human endothelial cells (HUVEC); actives raise or lower the signal. The method, boiled down: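 ELISA measurement of thrombomodulin on HUVEC surface 24 h after chemical dosing; activity fitted in both directions relative to DMSO vehicle.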

Read-out in assay [11]: Urokinase-type plasminogen activator receptor (uPAR), PLAUR (gene 5329)
The assay is described as follows: BSK_4H_uPAR: BioMAP Diversity Plus: 4H Assay for Urokinase-type plasminogen activator receptor (uPAR) Biomarker Activity (AID 2283030). The conditions noted are these: primary human endothelial cells (HUVEC); actives raise or lower the signal. The method, boiled down:
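Primary human umbilical vein endothelial cells were exposed to chemical for 24 h before cell-surface uPAR was quantified by ELISA. Activity was fitted bidirectionally against the DMSO negative control baseline.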

Read-out in assay [12]: Vascular endothelial growth factor receptor 2 (Homo sapiens) (UniProt P35968)
The assay is described as follows: BSK_4H_VEGFRII: BioMAP Diversity Plus: 4H Assay for Vascular endothelial growth factor receptor 2 (VEGFR2) Biomarker Activity (AID 2283031). The conditions noted are these: primary human endothelial cells (HUVEC); actives raise or lower the signal. The method, boiled down:
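Primary human umbilical vein endothelial cells in the BioMAP 4H system were dosed with test chemical, and 24 h later VEGFRII was measured by ELISA. Activity was fitted bidirectionally against DMSO as negative control and baseline.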

Read-out in assay [13]: Human Leukocyte Antigen - DR isotype (HLADR), HLA-DRA (gene 3122)
The assay is described as follows: BSK_BE3C_HLADR: BioMAP Diversity Plus: BE3C Assay for Human Leukocyte Antigen - DR isotype (HLADR) Biomarker Activity (AID 2283032). The conditions noted are these: primary human bronchial epithelial cells; actives raise or lower the signal. The method, boiled down:
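Cell-surface HLA-DR ELISA readout at 24 h after dosing in the BE3C primary human lung bronchial epithelial system; gain or loss of signal against DMSO, with parallel sulforhodamine B staining of total protein for overt cytotoxicity.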

Read-out in assay [14]: Vascular cell adhesion molecule 1 (VCAM1), VCAM1 (gene 7412)
The assay is described as follows: BSK_4H_VCAM1: BioMAP Diversity Plus: 4H Assay for Vascular cell adhesion molecule 1 (VCAM1) Biomarker Activity (AID 2283033).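 On outcome: cell-surface VCAM-1 protein measured by ELISA.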 The conditions noted are these: primary human endothelial cells (HUVEC); actives raise or lower the signal. The method, boiled down: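 VCAM-1 ELISA read 24 h after chemical dosing of HUVEC in the BioMAP 4H system, with gain or loss of signal fitted relative to DMSO. Parallel SRB staining (560 nm) checked overt cytotoxicity.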

Read-out in assay [15]: Interferon-gamma inducible Protein 10 (IP10), CXCL10 (gene 3627)
The assay is described as follows: BSK_BE3C_IP10: BioMAP Diversity Plus: BE3C Assay for Interferon-gamma inducible Protein 10 (IP10) Biomarker Activity (AID 2283034). The conditions noted are these: primary human bronchial epithelial cells; actives raise or lower the signal. The method, boiled down: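 IP-10 quantified by ELISA in human primary bronchial epithelial cell cultures at 24 hours post-dosing. Gain or loss of signal fitted relative to DMSO; parallel SRB staining assessed overt cytotoxicity.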

Read-out in assay [16]: Monokine induced gamma interferon (MIG), CXCL9 (gene 4283)
Put plainly: BSK_BE3C_MIG: BioMAP Diversity Plus: BE3C Assay for Monokine induced gamma interferon (MIG) Biomarker Activity (AID 2283035). The conditions noted are these: primary human bronchial epithelial cells; actives raise or lower the signal. The method, boiled down:
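ELISA quantified MIG after 24 h exposure of primary bronchial epithelial cultures, analysed in both directions relative to DMSO. Cytotoxicity tracked in parallel cultures by sulforhodamine B staining.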

Read-out in assay [17]: Transforming growth factor beta 1 (TGFb1), TGFB1 (gene 7040)
The assay is described as follows: BSK_BE3C_TGFb1: BioMAP Diversity Plus: BE3C Assay for Transforming growth factor beta 1 (TGFb1) Biomarker Activity (AID 2283036;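 on outcome: TGF-b1 protein level measured by ELISA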). The conditions noted are these: primary human bronchial epithelial cells; actives raise or lower the signal. The method, boiled down:
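ELISA readout of TGF-b1 from human lung bronchial epithelial primary cells, taken 24 h post-treatment. Gain or loss of signal fitted relative to DMSO baseline, with parallel SRB staining for overt cytotoxicity.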

Read-out in assay [18]: Plasminogen activator inhibitor-1 (PAI1), SERPINE1 (gene 5054)
Put plainly: BSK_BE3C_PAI1: BioMAP Diversity Plus: BE3C Assay for Plasminogen activator inhibitor-1 (PAI1) Biomarker Activity (AID 2283037). The conditions noted are these: primary human bronchial epithelial cells; actives raise or lower the signal. The method, boiled down: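 PAI-1 was measured by ELISA in human primary bronchial epithelial cultures 24 h after chemical dosing, with cytotoxicity checked by SRB total-protein staining in parallel cultures. Activity was fitted in both directions relative to DMSO.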

Read-out in assay [19]: urokinase plasminogen activator (uPA), PLAU (gene 5328)
Put plainly: BSK_BE3C_uPA: BioMAP Diversity Plus: BE3C Assay for urokinase plasminogen activator (uPA) Biomarker Activity (AID 2283038).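 On outcome: uPA protein level quantified by ELISA in cell cultures; uPA read one day after compound addition.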 The conditions noted are these: primary human bronchial epithelial cells; actives raise or lower the signal. The method, boiled down: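 Human primary bronchial epithelial cells were exposed to chemical for 24 h, then uPA levels were measured by ELISA. Responses were fitted bidirectionally against DMSO as negative control and baseline. Parallel SRB staining of total protein gauged overt cytotoxicity.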

Read-out in assay [20]: Urokinase-type plasminogen activator receptor (uPAR), PLAUR (gene 5329)
The assay is described as follows: BSK_BE3C_uPAR: BioMAP Diversity Plus: BE3C Assay for Urokinase-type plasminogen activator receptor (uPAR) Biomarker Activity (AID 2283039).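 On outcome: cells exposed to compound for one day before measurement.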 The conditions noted are these: primary human bronchial epithelial cells; actives raise or lower the signal. The method, boiled down:
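uPAR levels were measured by ELISA after 24 h compound treatment of primary human bronchial epithelial cells, fitted in both directions relative to DMSO. Parallel SRB staining served as the cytotoxicity read-out.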

Usually AC50 stands for the midpoint of the concentration-response curve, whichever way the signal moves.

With `CC(C)N1C(=O)N(c2ccccc2)CSC1=NC(C)(C)C`, the AC50 in assay [1] was 31.8 µM (active); in assay [2], 25.4 µM (active); in assay [4] it was 27.2 µM (active); in assay [5], 25.8 µM (active); in [6], 16.3 µM (active); in [7], 31.2 µM (active). Besides, the AC50 in assay [8] is 31.2 µM (active); in assay [9], 27.8 µM (active); in assay [11], 31.7 µM (active); in [13], 28.9 µM (active); in assay [14], 29.8 µM (active); in assay [15], 30.4 µM (active). In addition, the AC50 in assay [20] is 33.7 µM (active). In addition, the outcome in assay [3], in [10], in assay [12], in [16], in assay [17] and in assay [18] was inactive. The outcome in [19] was inactive.

As for `O=C1C2CC=CCC2C(=O)N1SC(Cl)(Cl)Cl` (configuration not stated), the AC50 was 36.7 µM (active) in assay [1]; 12.1 µM (active) in assay [5]; 39 µM (active) in assay [6]; 23.9 µM (active) in assay [7]; 12.3 µM (active) in [13]; 11.9 µM (active) in assay [15]. Besides, the half-maximal activity concentration (AC50) is 13.5 µM (active) in [16], 12.7 µM (active) in [17], 12.4 µM (active) in assay [18] and 11.5 µM (active) in assay [19]. Further, the result in assay [2], in assay [3], in [4], in assay [8], in assay [9] and in assay [10] was inactive. Besides, the result in [11] and in assay [20] was inactive.

For `CS(=O)(=O)c1cc(C(F)(F)F)ccc1C(=O)c1cnoc1C1CC1`, the result in assay [1], in assay [2], in [3], in assay [4], in [5] and in assay [7] was inactive. In addition, the result in assay [8], in [9], in [10], in [11], in assay [12] and in [13] was inactive. Moreover, the result in [14], in assay [16], in assay [17], in assay [18], in assay [19] and in [20] was inactive. Moreover, the half-maximal activity concentration (AC50) in assay [15] is 4.13 µM (active).
